Measurements taken from the supplement of paper PMC10849652.
About 8,800 targets were measured; listed, in parts, are those with a hit and a random draw of the rest. About 0.5% of all pairs of compound and target were hits. Values without a mark were called inactive.

Columns and labels:
Experiment in all cases: log2 fold change, soluble protein after heating vs DMSO (PISA); higher = thermal stabilisation; K562 lysate, 10 uM; active = over 0.2 and 3.5 SD of the protein, either way, in both replicates (recomputed)
[1] = compound: NCC(=O)Nc1ccc(-n2nc(C(F)(F)F)cc2-c2ccc3c(ccc4ccccc43)c2)cc1
Summary of the method: (§1)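 K562 pellets were dounce-homogenised in PBS pH 7.4 with 1 mM MgCl2, and the crude extract at 1 mg/mL protein was treated with 10 μM compound for 30 min. Aliquots were heated for 3 min across 48°C-58°C, pooled, and brought to 0.5% NP-40 at 4°C; soluble protein was the supernatant after 21,000xg for 90 min. Soluble protein was quantified by TMTpro 16plex LC-MS/MS with channel sums equalised, and reported as log2 fold change in thermal stability against DMSO controls, with values from duplicates.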

[2] = compound: O=C(CCCCCCC(=O)Nc1ccccc1)NO [vorinostat]
Summary of the method: as §1

[3] = compound: O=C(O)c1ccc2c(c1)nc(Nc1cccc(Cl)c1)c1ccncc12 [silmitasertib]
Summary of the method: as §1

[4] = compound: O=C1NC(=O)C(c2cnc3ccccn23)=C1c1cn2c3c(cc(F)cc13)CN(C(=O)N1CCCCC1)CC2
Summary of the method: as §1

[5] = compound: c1cn2cc(-c3ccc4cn[nH]c4c3)nc(Nc3ccc(N4CCOCC4)cc3)c2n1 [entospletinib]
Summary of the method: as §1

Target: VPS16 (UniProt Q9H269)
- log2 fold change [1]: -0.047
- log2 fold change [2]: -0.543 (active)
- log2 fold change [3]: 0.076
- log2 fold change [4]: -0.01
- log2 fold change [5]: 0.03

Target: YRDC (UniProt Q86U90)
- log2 fold change [1]: 0.024
- log2 fold change [2]: -0.424 (active)
- log2 fold change [3]: 0.006
- log2 fold change [4]: -0.017
- log2 fold change [5]: -0.016

Target: VRK1 (UniProt Q99986)
- log2 fold change [1]: -0.013
- log2 fold change [2]: -0.08
- log2 fold change [3]: 0.091
- log2 fold change [4]: 0.002
- log2 fold change [5]: 0.056

Target: ZNF598 isoform 3 (UniProt Q86UK7)
- log2 fold change [1]: 0.01
- log2 fold change [2]: -0.338 (active)
- log2 fold change [3]: 0
- log2 fold change [4]: 0.024
- log2 fold change [5]: -0.017

Target: VASP (UniProt P50552)
- log2 fold change [1]: 0.035
- log2 fold change [2]: 0.015
- log2 fold change [3]: 0.015
- log2 fold change [4]: 0.01
- log2 fold change [5]: -0.013

Target: ZBTB33 (UniProt Q86T24)
- log2 fold change [1]: 0.061
- log2 fold change [2]: 0.103
- log2 fold change [3]: -0.082
- log2 fold change [4]: 0.009
- log2 fold change [5]: -0.033

Target: ZNF609 (UniProt O15014)
- log2 fold change [1]: 0.184
- log2 fold change [2]: -0.309 (active)
- log2 fold change [3]: 0.041
- log2 fold change [4]: -0.013
- log2 fold change [5]: -0.026

Target: VRK2 (UniProt Q86Y07)
- log2 fold change [1]: -0.158
- log2 fold change [2]: -0.166
- log2 fold change [3]: -0.022
- log2 fold change [4]: 0.039
- log2 fold change [5]: -0.064

Target: YDJC (UniProt A8MPS7)
- log2 fold change [1]: 0.048
- log2 fold change [2]: -0.443 (active)
- log2 fold change [3]: 0.023
- log2 fold change [4]: -0.051
- log2 fold change [5]: 0.051

Target: WIPI2 (UniProt Q9Y4P8)
Sequence of UniProt Q9Y4P8 (Q9Y4P8 whole entry, looked up): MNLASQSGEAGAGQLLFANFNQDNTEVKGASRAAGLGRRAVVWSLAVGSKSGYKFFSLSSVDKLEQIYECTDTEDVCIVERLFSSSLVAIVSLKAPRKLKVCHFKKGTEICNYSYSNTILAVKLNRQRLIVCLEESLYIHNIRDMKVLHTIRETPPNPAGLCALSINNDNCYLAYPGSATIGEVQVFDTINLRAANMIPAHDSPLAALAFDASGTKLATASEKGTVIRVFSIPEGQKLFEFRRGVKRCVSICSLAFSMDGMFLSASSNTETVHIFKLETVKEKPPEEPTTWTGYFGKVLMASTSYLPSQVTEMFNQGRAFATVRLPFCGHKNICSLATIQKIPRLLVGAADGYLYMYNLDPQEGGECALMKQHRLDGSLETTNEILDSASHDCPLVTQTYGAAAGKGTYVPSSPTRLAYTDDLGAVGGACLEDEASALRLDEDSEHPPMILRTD
- log2 fold change [1]: -0.036
- log2 fold change [2]: -0.303 (active)
- log2 fold change [3]: 0.033
- log2 fold change [4]: -0.005
- log2 fold change [5]: -0.008

Target: YES1 (UniProt P07947)
Sequence of UniProt P07947 (P07947 whole entry, looked up): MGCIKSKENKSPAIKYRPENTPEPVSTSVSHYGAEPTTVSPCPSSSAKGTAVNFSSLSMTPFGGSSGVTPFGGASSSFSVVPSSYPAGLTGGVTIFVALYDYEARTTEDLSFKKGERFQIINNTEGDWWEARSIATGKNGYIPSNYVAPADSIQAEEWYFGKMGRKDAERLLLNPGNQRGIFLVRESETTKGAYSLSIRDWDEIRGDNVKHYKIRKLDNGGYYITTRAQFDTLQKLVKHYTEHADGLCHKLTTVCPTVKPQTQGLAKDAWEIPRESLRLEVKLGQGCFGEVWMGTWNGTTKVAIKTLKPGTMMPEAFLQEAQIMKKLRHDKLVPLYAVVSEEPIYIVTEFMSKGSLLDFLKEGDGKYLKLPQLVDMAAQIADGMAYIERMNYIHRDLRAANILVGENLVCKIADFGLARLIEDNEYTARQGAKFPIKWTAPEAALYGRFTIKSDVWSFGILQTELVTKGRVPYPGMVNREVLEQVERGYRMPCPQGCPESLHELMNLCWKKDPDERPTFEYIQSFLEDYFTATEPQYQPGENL
- log2 fold change [1]: 0.09
- log2 fold change [2]: -0.067
- log2 fold change [3]: -0.187
- log2 fold change [4]: -0.054
- log2 fold change [5]: 0.038

Target: ULK3 isoform 4 (UniProt Q6PHR2)
- log2 fold change [1]: -0.102
- log2 fold change [2]: -0.05
- log2 fold change [3]: 0.242
- log2 fold change [4]: 0.046
- log2 fold change [5]: 0.273

Target: ZNHIT6 (UniProt Q9NWK9)
Sequence of UniProt Q9NWK9 (Q9NWK9 whole entry, looked up): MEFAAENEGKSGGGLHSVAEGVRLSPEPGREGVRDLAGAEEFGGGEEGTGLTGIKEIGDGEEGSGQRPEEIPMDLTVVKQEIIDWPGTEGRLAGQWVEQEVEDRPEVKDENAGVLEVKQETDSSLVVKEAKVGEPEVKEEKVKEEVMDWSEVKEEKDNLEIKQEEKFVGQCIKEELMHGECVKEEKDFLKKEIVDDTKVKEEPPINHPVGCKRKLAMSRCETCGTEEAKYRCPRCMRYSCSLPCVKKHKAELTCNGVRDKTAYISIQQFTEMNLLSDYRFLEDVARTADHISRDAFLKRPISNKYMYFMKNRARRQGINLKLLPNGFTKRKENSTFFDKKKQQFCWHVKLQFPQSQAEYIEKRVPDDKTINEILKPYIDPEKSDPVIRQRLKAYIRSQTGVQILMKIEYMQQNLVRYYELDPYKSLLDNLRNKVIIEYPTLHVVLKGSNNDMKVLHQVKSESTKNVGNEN
- log2 fold change [1]: 0.001
- log2 fold change [2]: -0.218 (active)
- log2 fold change [3]: -0.041
- log2 fold change [4]: 0.002
- log2 fold change [5]: -0.062

Target: USP22 (UniProt Q9UPT9)
- log2 fold change [1]: -0.069
- log2 fold change [2]: -0.323 (active)
- log2 fold change [3]: -0.045
- log2 fold change [4]: 0.001
- log2 fold change [5]: 0.059

Target: VPS4A (UniProt Q9UN37)
- log2 fold change [1]: -0.026
- log2 fold change [2]: -0.356 (active)
- log2 fold change [3]: 0.059
- log2 fold change [4]: -0.013
- log2 fold change [5]: 0.038

Target: VPS41 (UniProt P49754)
- log2 fold change [1]: -0.025
- log2 fold change [2]: -0.471 (active)
- log2 fold change [3]: 0.004
- log2 fold change [4]: -0.018
- log2 fold change [5]: 0.007

Target: ZSWIM8 isoform 4 (UniProt A7E2V4)
- log2 fold change [1]: 0.079
- log2 fold change [2]: -0.07
- log2 fold change [3]: 0.081
- log2 fold change [4]: 0.071
- log2 fold change [5]: -0.018

Target: WDR77 (UniProt Q9BQA1)
- log2 fold change [1]: -0.052
- log2 fold change [2]: -0.067
- log2 fold change [3]: 0.041
- log2 fold change [4]: -0.01
- log2 fold change [5]: 0.006

Target: USP48 isoform 8 (UniProt Q86UV5)
- log2 fold change [1]: 0.014
- log2 fold change [2]: -0.474 (active)
- log2 fold change [3]: 0.009
- log2 fold change [4]: -0.022
- log2 fold change [5]: 0.021

Target: VPS37B (UniProt Q9H9H4)
- log2 fold change [1]: 0.029
- log2 fold change [2]: -0.349 (active)
- log2 fold change [3]: 0.045
- log2 fold change [4]: -0.035
- log2 fold change [5]: -0.058

Target: WDR91 (UniProt A4D1P6)
- log2 fold change [1]: -0.045
- log2 fold change [2]: -0.227 (active)
- log2 fold change [3]: 0.042
- log2 fold change [4]: -0.004
- log2 fold change [5]: -0.029

Target: ZNF318 (UniProt Q5VUA4)
Sequence of UniProt Q5VUA4 (Q5VUA4 whole entry, looked up): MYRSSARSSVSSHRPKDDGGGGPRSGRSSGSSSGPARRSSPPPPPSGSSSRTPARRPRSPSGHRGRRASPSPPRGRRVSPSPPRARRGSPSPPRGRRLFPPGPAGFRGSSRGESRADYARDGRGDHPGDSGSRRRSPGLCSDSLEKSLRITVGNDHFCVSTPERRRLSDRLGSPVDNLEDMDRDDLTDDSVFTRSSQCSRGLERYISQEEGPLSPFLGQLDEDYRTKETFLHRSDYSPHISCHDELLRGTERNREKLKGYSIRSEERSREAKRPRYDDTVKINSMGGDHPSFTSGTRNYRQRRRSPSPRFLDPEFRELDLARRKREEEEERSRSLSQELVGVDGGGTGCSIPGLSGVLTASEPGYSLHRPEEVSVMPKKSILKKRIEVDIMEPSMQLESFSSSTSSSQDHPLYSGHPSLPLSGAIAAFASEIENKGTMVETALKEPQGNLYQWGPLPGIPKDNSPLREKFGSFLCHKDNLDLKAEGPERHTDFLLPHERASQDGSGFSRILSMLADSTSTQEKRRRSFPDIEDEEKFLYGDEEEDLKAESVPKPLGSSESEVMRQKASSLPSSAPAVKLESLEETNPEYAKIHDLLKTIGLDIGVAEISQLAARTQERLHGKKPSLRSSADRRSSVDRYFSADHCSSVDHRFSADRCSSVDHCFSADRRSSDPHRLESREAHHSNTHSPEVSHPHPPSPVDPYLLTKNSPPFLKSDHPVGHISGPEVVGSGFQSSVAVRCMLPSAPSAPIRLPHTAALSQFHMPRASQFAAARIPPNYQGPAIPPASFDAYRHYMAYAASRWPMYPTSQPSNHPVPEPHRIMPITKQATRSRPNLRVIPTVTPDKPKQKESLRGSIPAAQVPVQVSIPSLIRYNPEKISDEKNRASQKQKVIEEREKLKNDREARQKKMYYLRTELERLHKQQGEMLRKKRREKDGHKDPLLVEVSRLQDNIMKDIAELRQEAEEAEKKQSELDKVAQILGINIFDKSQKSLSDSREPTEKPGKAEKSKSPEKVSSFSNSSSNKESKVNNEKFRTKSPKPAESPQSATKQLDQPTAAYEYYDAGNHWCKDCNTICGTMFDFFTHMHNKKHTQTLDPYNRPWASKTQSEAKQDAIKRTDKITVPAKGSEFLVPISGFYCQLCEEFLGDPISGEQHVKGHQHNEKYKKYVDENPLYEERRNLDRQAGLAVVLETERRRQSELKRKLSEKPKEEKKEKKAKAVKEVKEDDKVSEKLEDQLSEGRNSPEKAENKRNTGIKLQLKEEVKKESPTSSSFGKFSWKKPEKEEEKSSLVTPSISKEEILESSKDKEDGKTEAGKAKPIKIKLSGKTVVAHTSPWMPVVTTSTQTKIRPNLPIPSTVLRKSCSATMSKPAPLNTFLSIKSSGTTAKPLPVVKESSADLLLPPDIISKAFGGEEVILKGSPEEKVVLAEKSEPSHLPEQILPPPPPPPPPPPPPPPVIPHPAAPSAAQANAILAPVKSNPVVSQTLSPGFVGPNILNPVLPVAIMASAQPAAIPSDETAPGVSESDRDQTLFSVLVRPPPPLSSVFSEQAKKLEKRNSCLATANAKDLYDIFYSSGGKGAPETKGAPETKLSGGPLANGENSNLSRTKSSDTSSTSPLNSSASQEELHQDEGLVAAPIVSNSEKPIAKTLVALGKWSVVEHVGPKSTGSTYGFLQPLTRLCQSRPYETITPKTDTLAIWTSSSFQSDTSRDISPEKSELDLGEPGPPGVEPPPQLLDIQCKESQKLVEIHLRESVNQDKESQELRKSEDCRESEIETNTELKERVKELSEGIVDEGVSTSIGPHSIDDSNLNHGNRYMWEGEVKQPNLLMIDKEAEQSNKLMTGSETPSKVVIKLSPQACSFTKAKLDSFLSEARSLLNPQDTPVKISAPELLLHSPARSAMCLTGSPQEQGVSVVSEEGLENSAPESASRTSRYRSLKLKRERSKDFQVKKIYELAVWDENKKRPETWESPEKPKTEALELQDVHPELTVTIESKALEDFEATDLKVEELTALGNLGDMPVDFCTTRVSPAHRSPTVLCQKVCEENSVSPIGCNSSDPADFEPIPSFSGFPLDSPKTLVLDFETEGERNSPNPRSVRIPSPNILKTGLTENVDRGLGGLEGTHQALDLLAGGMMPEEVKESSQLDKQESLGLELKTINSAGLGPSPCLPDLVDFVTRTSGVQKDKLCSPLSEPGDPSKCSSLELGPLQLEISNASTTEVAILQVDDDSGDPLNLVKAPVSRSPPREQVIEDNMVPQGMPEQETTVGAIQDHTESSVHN
- log2 fold change [1]: 0.064
- log2 fold change [2]: -0.332 (active)
- log2 fold change [3]: -0.045
- log2 fold change [4]: -0.059
- log2 fold change [5]: -0.024

Target: VARS (UniProt P26640)
Sequence of UniProt P26640 (P26640 whole entry, looked up): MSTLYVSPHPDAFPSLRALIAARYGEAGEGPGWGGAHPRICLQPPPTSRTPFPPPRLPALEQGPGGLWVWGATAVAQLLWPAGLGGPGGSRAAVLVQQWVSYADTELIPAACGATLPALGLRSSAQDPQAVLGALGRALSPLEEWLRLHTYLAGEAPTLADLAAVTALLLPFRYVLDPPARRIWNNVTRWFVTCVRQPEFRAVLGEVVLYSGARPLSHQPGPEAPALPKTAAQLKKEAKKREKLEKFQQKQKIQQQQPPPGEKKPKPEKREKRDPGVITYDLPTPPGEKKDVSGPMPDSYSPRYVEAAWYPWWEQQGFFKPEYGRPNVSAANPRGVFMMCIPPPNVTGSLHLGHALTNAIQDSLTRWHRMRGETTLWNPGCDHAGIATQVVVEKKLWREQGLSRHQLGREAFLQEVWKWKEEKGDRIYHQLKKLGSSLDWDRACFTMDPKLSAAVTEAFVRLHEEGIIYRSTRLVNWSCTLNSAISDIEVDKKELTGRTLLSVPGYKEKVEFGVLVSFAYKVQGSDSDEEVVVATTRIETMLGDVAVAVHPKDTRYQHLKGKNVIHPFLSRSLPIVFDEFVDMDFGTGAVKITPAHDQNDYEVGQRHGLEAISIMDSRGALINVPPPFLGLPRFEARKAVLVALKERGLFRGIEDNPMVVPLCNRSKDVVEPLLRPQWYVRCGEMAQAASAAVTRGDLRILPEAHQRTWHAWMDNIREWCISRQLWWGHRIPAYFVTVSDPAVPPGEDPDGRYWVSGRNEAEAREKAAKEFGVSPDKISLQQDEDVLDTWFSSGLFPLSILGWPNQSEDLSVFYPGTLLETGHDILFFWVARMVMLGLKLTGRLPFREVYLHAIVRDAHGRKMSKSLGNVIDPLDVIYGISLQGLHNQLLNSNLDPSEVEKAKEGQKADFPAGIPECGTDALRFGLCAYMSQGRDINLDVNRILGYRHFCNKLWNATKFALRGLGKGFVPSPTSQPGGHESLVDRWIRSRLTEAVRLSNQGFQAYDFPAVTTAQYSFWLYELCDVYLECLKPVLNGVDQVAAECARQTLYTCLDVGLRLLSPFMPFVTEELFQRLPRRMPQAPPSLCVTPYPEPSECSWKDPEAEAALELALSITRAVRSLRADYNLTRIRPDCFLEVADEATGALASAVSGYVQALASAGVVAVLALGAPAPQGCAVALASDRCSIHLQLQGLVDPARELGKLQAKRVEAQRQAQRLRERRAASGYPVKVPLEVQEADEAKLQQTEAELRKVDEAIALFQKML
- log2 fold change [1]: 0.006
- log2 fold change [2]: -0.275 (active)
- log2 fold change [3]: 0.063
- log2 fold change [4]: 0.022
- log2 fold change [5]: 0.024

Target: VTN (UniProt P04004)
- log2 fold change [1]: 0.126
- log2 fold change [2]: -0.07
- log2 fold change [3]: -0.076
- log2 fold change [4]: -0.085
- log2 fold change [5]: -0.146

Target: YLPM1 (UniProt P49750)
- log2 fold change [1]: 0.013
- log2 fold change [2]: -0.126
- log2 fold change [3]: -0.011
- log2 fold change [4]: 0.017
- log2 fold change [5]: -0.004

Target: USP48 (UniProt Q86UV5)
- log2 fold change [1]: -0.054
- log2 fold change [2]: -0.528 (active)
- log2 fold change [3]: 0.07
- log2 fold change [4]: 0.034
- log2 fold change [5]: -0.102
